Records with an inconclusive call do not appear. Where a call stands in place of a potency, no number is given. The source made the active and inactive calls. Unless noted, calls follow the shape of the dose curve; as a rule, active = well fitted curve in the direction sought with a large enough effect; inconclusive = small, poorly fitted or top-dose-only effect, or another doubt; inactive = no such curve, though single readings can be large; an effect the other way counts as inactive or inconclusive.
Legend:
[1] = Cytometric Cell-Based qHTS for Inhibitors of the mTORC1 Signaling Pathway in MEF (Tsc2-/-, p53-/-) Cells (AID 2660);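 also: Tsc2 and p53 null MEFs carrying empty vector with compound for 24 h; percent of cells above a phospho-rpS6 to PI ratio cutoff in each well; series mostly up to about 38 µM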
Method in brief: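 Percent of cells positive for normalized phospho-S6 staining is reported, with the cutoff set from rapamycin (7.5 nM) versus DMSO wells. Tsc2-/-, p53-/- MEFs received compound for 24 hrs.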

[2] = High Content Imaging Cell-Based qHTS for Inhibitors of the mTORC1 Signaling Pathway in MEF (Tsc2-/-, p53-/-) Cells (AID 2666);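 also: percent of cells scored positive for phospho-rpS6 Ser235/236 immunostaining by imaging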
Method in brief: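 Inhibition of rpS6 phosphorylation is measured by immunofluorescence imaging in empty-vector Tsc2-/-, p53-/- mouse embryonic fibroblasts after 24 hrs compound exposure at 37 degree Celsius. Results are reported as % positive cells per well.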

[3] = High Content Imaging Cell-Based qHTS for Inhibitors of the mTORC1 Signaling Pathway in MEF Cells (AID 2667);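 also: Tsc2-/- p53-/- MEFs stably re-expressing wild-type Tsc2 exposed 24 h; series mostly up to about 38 µM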
Method in brief: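 Fixed-cell imaging of phospho-S6 (Ser235/236, Alexa-488) after 24 hrs of compound treatment at 37 degree Celsius. Signal was normalized to Hoechst, and thresholds from the highest and lowest wells split cells into % active versus % non-active.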

[4] = Cytometry Cell-Based qHTS for Inhibitors of the mTORC1 Signaling Pathway in MEF cells (AID 2668);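 also: Tsc2-/- p53-/- mouse embryonic fibroblasts stably re-expressing wild-type Tsc2; percent cells positive for phospho-rpS6 Ser235/236 relative to propidium iodide stain; series mostly up to about 38 µM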
Method in brief: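 Phospho-rpS6 (Ser235/236) immunofluorescence over PI signal, scored as % positive cells using thresholds from 7.5 nM rapamycin and DMSO wells, after 24 h compound exposure of WT-Tsc2-rescued Tsc2-/-, p53-/- MEFs. PI cell count recorded for viability.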

[5] = Validation screen for small molecules that induce DNA re-replication in MCF 10A normal breast cells (AID 463097); also: nearly all actives have a fitted effect of over 60% in size; also: potency is read from the fitted curve at half-maximal effect
Method in brief: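 Read-out is Hoechst total nuclear intensity by fluorescence scanning imager, flagging increased high-DNA-content nuclei. Compounds were incubated with MCF 10A cells for 48 hr (37 C, 5% CO2) before 40 min staining.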

[6] = target: Ubiquitin carboxyl-terminal hydrolase 2 (Homo sapiens) (UniProt O75604); test: qHTS Validation Assay for Inhibitors of Ubiquitin-specific Protease USP2a Using CHOP2 as the Reporter (AID 463106)
Method in brief: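 Inhibition is expressed relative to NEM as the full-inhibition control, with concentration-response curves classed by fit quality, magnitude and activity. Enzyme (USP2 core, 10nM) meets 25nM Ub-CHOP2 after compound preincubation; readings are taken at 60min.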

[7] = target: DNA polymerase III PolC-type (Bacillus subtilis (strain 168)) (UniProt P13267); test: qHTS Validation Assay for the Inhibitors of DNA Replication in Gram-Positive Bacteria (AID 485295); also: potency is read from the fitted curve at half-maximal effect
Method in brief: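 Double-stranded DNA product detected by PicoGreen fluorescence after EDTA quench. Compound incubated with B. subtilis holoenzyme (PolC, beta subunit, SSB, primase) before substrate addition; primed replication of M13Gori with dNTPs and NTPs at room temperature; DMSO defines 0% inhibition.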

[8] = target: Tumor susceptibility gene 101 protein (Homo sapiens) (UniProt Q99816); test: qHTS Validation Assay for Iinhibitors of HIV-1 Budding by Blocking the Interaction of PTAP/TSG101 (AID 485342; calls by dose curve)
Method in brief: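 Fluorescence polarization of 50 nM FITC-PTAP peptide bound to 10 uM Tsg101 binding domain was read after 20 min room-temperature incubation with compounds, in 10 mM HEPES pH 7.5, 0.15 M NaCl, 0.01% Tween 20.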

[9] = qHTS Validation Assay to Find Inhibitors of Chronic Active B-Cell Receptor Signaling (AID 485345; active = well fitted curve in the direction sought with a large enough effect in the main read-out, with a control signal flat, not every such curve was filed as active)
Method in brief: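 TMD8 ABC-DLBCL cells with dox-inducible green luciferase–IκBα fusion and red native luciferase; compounds 46 uM–3 nM, 4 h at 37C with doxycycline in 0.5% FBS IMDM. Green/red ratio normalized to basal and 10 uM MG-132.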

Chain of Ubiquitin carboxyl-terminal hydrolase 2 (Homo sapiens) (O75604 whole entry, looked up): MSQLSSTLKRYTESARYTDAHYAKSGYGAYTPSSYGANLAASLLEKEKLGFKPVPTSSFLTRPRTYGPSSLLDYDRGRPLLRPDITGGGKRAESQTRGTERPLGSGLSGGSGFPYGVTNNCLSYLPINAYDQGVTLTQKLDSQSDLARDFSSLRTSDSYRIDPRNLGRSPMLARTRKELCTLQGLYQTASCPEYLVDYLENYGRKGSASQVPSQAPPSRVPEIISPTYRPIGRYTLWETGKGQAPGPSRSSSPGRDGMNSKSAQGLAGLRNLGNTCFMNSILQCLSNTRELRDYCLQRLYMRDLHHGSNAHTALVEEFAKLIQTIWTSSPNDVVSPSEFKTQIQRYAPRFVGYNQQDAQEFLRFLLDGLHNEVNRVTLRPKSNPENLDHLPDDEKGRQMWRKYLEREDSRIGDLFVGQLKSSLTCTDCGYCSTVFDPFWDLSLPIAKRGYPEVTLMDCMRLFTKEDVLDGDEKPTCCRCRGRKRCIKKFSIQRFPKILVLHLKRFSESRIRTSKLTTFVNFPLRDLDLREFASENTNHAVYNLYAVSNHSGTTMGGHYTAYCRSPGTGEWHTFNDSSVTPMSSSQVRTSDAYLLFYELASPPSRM
Chain of DNA polymerase III PolC-type (Bacillus subtilis (strain 168)) (P13267 whole entry, looked up): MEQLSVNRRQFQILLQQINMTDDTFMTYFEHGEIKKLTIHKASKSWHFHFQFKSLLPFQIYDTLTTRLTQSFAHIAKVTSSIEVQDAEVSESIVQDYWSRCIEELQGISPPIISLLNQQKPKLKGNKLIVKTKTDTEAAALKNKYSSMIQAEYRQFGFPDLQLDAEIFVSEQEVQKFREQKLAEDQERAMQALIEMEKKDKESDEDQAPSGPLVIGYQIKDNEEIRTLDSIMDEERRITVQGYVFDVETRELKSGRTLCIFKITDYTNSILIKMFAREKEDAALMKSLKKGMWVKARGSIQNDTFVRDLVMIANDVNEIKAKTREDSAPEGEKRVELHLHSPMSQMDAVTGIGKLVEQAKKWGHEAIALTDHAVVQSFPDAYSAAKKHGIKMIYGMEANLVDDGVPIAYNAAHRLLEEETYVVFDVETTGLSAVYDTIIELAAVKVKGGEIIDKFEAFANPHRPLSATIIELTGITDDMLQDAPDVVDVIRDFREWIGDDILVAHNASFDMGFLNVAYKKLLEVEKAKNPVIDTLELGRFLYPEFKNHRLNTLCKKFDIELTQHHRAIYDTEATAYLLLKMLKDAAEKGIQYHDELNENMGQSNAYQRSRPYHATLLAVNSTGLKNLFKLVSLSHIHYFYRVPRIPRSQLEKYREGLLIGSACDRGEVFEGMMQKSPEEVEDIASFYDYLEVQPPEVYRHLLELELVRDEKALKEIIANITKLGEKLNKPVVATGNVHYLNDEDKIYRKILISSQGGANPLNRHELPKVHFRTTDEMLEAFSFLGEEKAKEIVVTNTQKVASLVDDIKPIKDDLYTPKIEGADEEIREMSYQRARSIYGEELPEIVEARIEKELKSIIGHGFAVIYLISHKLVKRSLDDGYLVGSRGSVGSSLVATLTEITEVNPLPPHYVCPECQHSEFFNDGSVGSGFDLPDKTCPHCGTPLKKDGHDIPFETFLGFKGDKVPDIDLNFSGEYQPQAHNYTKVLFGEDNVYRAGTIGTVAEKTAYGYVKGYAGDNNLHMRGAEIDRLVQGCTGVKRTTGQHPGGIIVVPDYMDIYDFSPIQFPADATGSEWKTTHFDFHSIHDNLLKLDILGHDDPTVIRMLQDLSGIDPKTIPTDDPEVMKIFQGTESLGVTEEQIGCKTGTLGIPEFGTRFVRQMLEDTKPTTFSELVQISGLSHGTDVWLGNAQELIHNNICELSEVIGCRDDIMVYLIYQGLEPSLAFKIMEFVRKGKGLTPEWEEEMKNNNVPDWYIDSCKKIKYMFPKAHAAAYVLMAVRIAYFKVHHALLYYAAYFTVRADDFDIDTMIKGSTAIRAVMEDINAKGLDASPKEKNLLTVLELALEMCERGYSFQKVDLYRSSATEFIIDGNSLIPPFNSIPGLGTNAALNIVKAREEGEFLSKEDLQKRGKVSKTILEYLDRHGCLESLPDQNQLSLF
Chain of Tumor susceptibility gene 101 protein (Homo sapiens) (Q99816 whole entry, looked up, the tested form may be a part): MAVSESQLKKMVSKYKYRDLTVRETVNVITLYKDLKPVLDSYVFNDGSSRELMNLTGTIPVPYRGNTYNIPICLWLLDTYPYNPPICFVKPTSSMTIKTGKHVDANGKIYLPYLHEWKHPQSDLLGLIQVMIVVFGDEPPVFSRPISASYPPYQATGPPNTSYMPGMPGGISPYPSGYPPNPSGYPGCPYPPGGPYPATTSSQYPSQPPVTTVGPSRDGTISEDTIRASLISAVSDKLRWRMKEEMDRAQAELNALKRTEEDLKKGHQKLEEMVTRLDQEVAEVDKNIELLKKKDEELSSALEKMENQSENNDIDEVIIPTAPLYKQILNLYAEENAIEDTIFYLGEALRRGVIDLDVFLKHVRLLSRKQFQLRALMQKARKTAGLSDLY

Compound	outcome [1]	Potency [2]	Potency [3]	Potency [4]	Potency [5]	Potency [6]	Potency [7]	outcome [8]	outcome [9]
NC(=Nc1ccccc1)NC(=O)c1nc(Cl)c(N)nc1N	inactive	inactive	inactive	inactive	14.1 µM (active)	inactive	inactive	inactive	–
Nc1ncnc2c1ncn2C1CCCO1 (configuration not stated)	inactive	inactive	inactive	inactive	inactive	inactive	inactive	inactive	–
COc1ccccc1N1CCN(CCCCN2C(=O)c3ccccc3C2=O)CC1	inactive	inactive	inactive	inactive	inactive	inactive	inactive	inactive	–
Nc1ccc(CCNc2ncnc3c2ncn3C2OC(CO)C(O)C2O)cc1 (configuration not stated)	inactive	inactive	inactive	inactive	inactive	inactive	inactive	inactive	–
CCCCOc1cc(CC2CNC(=O)N2)ccc1OC (configuration not stated)	inactive	inactive	inactive	inactive	inactive	inactive	inactive	inactive	–
Cn1c(=O)c2c(nc(/C=C/c3cccc(Cl)c3)n2C)n(C)c1=O	inactive	inactive	inactive	inactive	inactive	inactive	inactive	inactive	–
N=S(=O)(O)Cc1noc2ccccc12	inactive	inactive	inactive	inactive	inactive	inactive	inactive	inactive	inactive
O=c1[nH]c2cc(Cl)ccc2c(O)c1-c1ccc(Oc2ccccc2)cc1	inactive	inactive	inactive	inactive	inactive	inactive	inactive	inactive	–
CCCCCC[C@@H]([C@@H](C)O)n1cnc2c(N)ncnc21	inactive	inactive	inactive	inactive	inactive	inactive	inactive	inactive	inactive
CC(C)Cn1c(=O)n(C)c(=O)c2[nH]cnc21	inactive	inactive	inactive	inactive	inactive	inactive	inactive	inactive	–
CSC(N)=NCCC[C@H](N)C(=O)O	inactive	inactive	inactive	inactive	inactive	inactive	inactive	inactive	inactive
Cn1c(=O)c2[nH]c(C3CCCC3)nc2n(C)c1=O	inactive	inactive	inactive	inactive	inactive	inactive	inactive	inactive	–
Fc1ccc(CN(C2=NCCN2)c2c(Cl)cccc2Cl)cc1	inactive	inactive	inactive	inactive	inactive	inactive	inactive	inactive	inactive
O=c1ccc2c(OCCCCc3ccccc3)c3ccoc3cc2o1	inactive	inactive	inactive	inactive	inactive	inactive	inactive	inactive	–
O=C(O)/C(=C/c1c(C(=O)O)[nH]c2cc(Cl)cc(Cl)c12)c1ccccc1	inactive	inactive	inactive	inactive	inactive	inactive	inactive	inactive	–
N#Cc1cc2nc(O)c(O)nc2cc1[N+](=O)[O-]	inactive	inactive	inactive	inactive	inactive	inactive	inactive	inactive	inactive
CCCCC[C@H](CC(=O)NO)C(=O)N[C@H](C(=O)N1CCC[C@H]1CO)C(C)C	inactive	inactive	inactive	inactive	inactive	inactive	inactive	inactive	–
O=C(O)Cc1c[nH]c2ccc(O)cc12	inactive	inactive	inactive	inactive	inactive	inactive	inactive	inactive	–
Cc1nc2c(OCc3ccccc3)cccn2c1CC#N	inactive	inactive	inactive	inactive	inactive	inactive	inactive	inactive	–
NS(=O)(=O)c1cccc2c1c([N+](=O)[O-])cc1nc(O)c(O)nc12	inactive	inactive	inactive	inactive	inactive	inactive	inactive	inactive	–
CC(=O)C(C)=O	inactive	inactive	inactive	inactive	inactive	inactive	inactive	inactive	–
N=C(N)SCCN	inactive	inactive	inactive	inactive	inactive	inactive	inactive	inactive	–
NCC(O)(CS(=O)(=O)O)c1ccc(Cl)cc1 (configuration not stated)	inactive	inactive	inactive	inactive	inactive	inactive	inactive	inactive	inactive
O=C(O)c1ccccc1Nc1cccc(OCc2ccc3ccccc3n2)c1	inactive	inactive	inactive	inactive	inactive	inactive	inactive	inactive	–
C[N+](C)(C)CC=O	inactive	inactive	inactive	inactive	inactive	inactive	inactive	inactive	inactive
CNc1ncnc2c1ncn2[C@H]1C[C@H](OP(=O)(O)O)[C@@H](COP(=O)(O)O)O1	inactive	inactive	inactive	inactive	inactive	inactive	inactive	inactive	–
N[C@@H](Cc1ccc(O)c(I)c1)C(=O)O	inactive	inactive	inactive	inactive	inactive	inactive	inactive	inactive	inactive
O=c1cc(O)cc(/C=C/c2ccc(O)c(O)c2)o1	inactive	inactive	inactive	inactive	inactive	inactive	21.2 µM (active)	inactive	–
